Screening data as filed in PubChem BioAssay.
MITF TRPM1 inh: MITF TRPM1 promoter inhibition in SK-MEL-5 cells | AID 488899 | 0.83% of 330,000 active | inhibition, % at 12.5 µM | SK-MEL-5 TRPM1 promoter luciferase, 24 h;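 active = mean inhibition across replicates of 60% or more, whatever share of single replicates reaches that level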
EBV LMP1 NFkB: reduces LMP1-driven NF-kappaB luciferase signal. LMP1-induced NF-kappaB luciferase reporter cells, luminescence. 0.69% of 350,000 active. inhibition, % at 12.5 µM; in the data active = inhibition above about 41%
TWEAK Fn14 block: blocks TWEAK-Fn14 interaction in a reporter cell assay | TWEAK-stimulated Fn14 reporter cells, luciferase luminescence, 8 h | inhibition, % at 10 µM | 2% of 360,000 active; in the data active = inhibition above about 50%
TROY NFkB inh: inhibitors of TROY-dependent NF-kB signaling. Q293 LMP1-TROYcd NF-kB luciferase reporter, 4 h. inhibition, % at 10 µM. 0.98% of 360,000 active;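 active = compounds whose plate-normalised and pattern-corrected inhibition of the luciferase reporter signal at the single screening dose is 50% or more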
Peg3 prom inh: inhibitors of Peg3 promoter. HeLa PEG-Prom luciferase reporter, luminescence, overnight. inhibition, % at 20 µM. 1.7% of 360,000 active;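 active = inhibition of at least 50% at 20 µM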
Shn3 inh set2: reduces Shn3 3'UTR luciferase signal in osteoblasts; Clone20 osteoblast Shn3 3'UTR firefly luciferase, 24 h; inhibition, % at 12.5 µM; 0.52% of 360,000 active;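 active = mean inhibition of at least 75% with every replicate also reaching 75%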
Each line names hits and unclear results; the compound was inactive in the other large screens; ! = repeats disagree. In the library only some 4.1% were active in any assay of this set; here they are far more common.

CC[C@H](C)C1OC(=O)[C@@H](C)[C@@H](CC)NC(=O)[C@H](C)N(C)C(=O)C(C)(C)C(=O)C(C)NC(=O)[C@H](Cc2ccc(OC)cc2)N(C)C(=O)[C@H](C(C)C)N(C)C(=O)CNC(=O)[C@H](CC(C)C)N(C)C(=O)CNC1=O (some centres not stated)	TROY NFkB inh 54, Peg3 prom inh 92 (no result: MITF TRPM1 inh, EBV LMP1 NFkB)
Cc1cccc(N2CCN(C(=O)Cn3nc(Cc4ccncc4)c4ccccc4c3=O)CC2)c1C	EBV LMP1 NFkB 91
COC(=O)C1=C(C)N(Cc2ccccc2)C(=NCCc2cccnc2)N[C@H]1c1ccc(Br)cc1	MITF TRPM1 inh 78, Peg3 prom inh 94
COc1cccc(C(=O)NCC(=O)OCC(=O)Nc2ncc(Cl)cc2Cl)c1	TWEAK Fn14 block 87.9
O=C(NCc1ccco1)c1cnn2c(C(F)F)cc(-c3ccccc3)nc12	none
Cn1c(/C(C#N)=C/c2ccc(-c3ccc(S(N)(=O)=O)cc3)o2)nc2ccccc21	Peg3 prom inh 71.8
Oc1[nH]c2ccccc2c1N=Nc1ccccn1	none
O=C(Nc1cccc(Oc2ccccc2)c1)C1Cc2c(-c3ccc4c(c3)OCO4)ccnc2O1 (configuration not stated)	none (no result: MITF TRPM1 inh, EBV LMP1 NFkB)
COC(=O)CSc1ncnc2scc(-c3ccccc3)c12	none
COc1ccc(NC(=O)C2CCN(S(=O)(=O)c3ccc4c(c3)NC(=O)CO4)CC2)cc1	none
CCCCN=C(Nc1ccc(Cl)cc1)c1cccnc1	none
COc1cccc2sc3ccc(C#CC4(O)CCCCC4)cc3c(=O)c12	TROY NFkB inh 77
O=C(O)c1ccc(-c2ncc[nH]2)cc1	none
O=[N+]([O-])/C(Cl)=C(/NCCO)C(Cl)=C(Cl)Cl	none
CCOC(=O)N1CCN(C(=O)Cn2ncn3nc(-c4cccs4)cc3c2=O)CC1	none
Cc1ccc(S(=O)(=O)NCCC(=O)NC2CCCCCC2)cc1	none
COc1cc(C)c(/C=C(\C#N)C(=O)Nc2cccc(C)c2)cc1C(C)C	TWEAK Fn14 block 86.3, TROY NFkB inh 83.8
CC(=O)Nc1ccc(OCC(O)Cn2c3ccccc3c3ccccc32)c(C)c1 (configuration not stated)	TWEAK Fn14 block 58
CCN(CC)S(=O)(=O)c1ccc(N/N=C/c2cc(OC)ccc2O)nc1	MITF TRPM1 inh inconclusive, EBV LMP1 NFkB 46.2
Cn1nnnc1Sc1ncnc2scc(-c3ccccc3C(F)(F)F)c12	none
COc1ccc(OC)c(NC(=O)c2cc(-c3cc(Cl)ccc3O)n[nH]2)c1	TWEAK Fn14 block 55, TROY NFkB inh 51
CC1C(=O)N(Cc2cn(CCC3OCCCO3)nn2)CCS(=O)(=O)N1Cc1ccc(-c2ccncc2)cc1 (configuration not stated)	none (no result: MITF TRPM1 inh)
Cc1ccccc1NC(=O)c1c([N+](=O)[O-])c(C(C)(C)C)nn1C	EBV LMP1 NFkB 55.3
COc1cccc(C(=O)Nc2nnc(-c3cccs3)s2)c1	TWEAK Fn14 block 70
CCOC(=O)/C(C#N)=C/Nc1cc(C(C)(C)C)sc1C(C)=O	none
OCCN1CCN(CC(O)COc2ccc(C34CC5CC(CC(C5)C3)C4)cc2)CC1 (configuration not stated)	Peg3 prom inh 113.9
C[N+](=O)C1C(=O)Nc2ccccc21 (configuration not stated)	none (no result: MITF TRPM1 inh, EBV LMP1 NFkB, Peg3 prom inh, Shn3 inh set2)
Fc1ccc(Oc2nc(-c3ccccc3)nnc2C(F)(F)F)cc1	none
CN1C/C(=C\c2ccc(N3CCOCC3)cc2)C(=O)/C(=C/c2ccc(N3CCOCC3)cc2)C1	none
Cc1ccc(-n2cc(CNCCCn3cccn3)c(-c3cccc(C)c3)n2)cc1	MITF TRPM1 inh 79, Peg3 prom inh 85
CCCCCCCCNS(=O)(=O)CCNCc1ccccc1	none
COc1ccc(OC)c(/C=N/N(CCC#N)C2=NS(=O)(=O)c3ccccc32)c1	none
CCCCN1C(=O)C(CC(=O)NCCN2CCOCC2)CC(C(=O)N2CCOCC2)=C1C (configuration not stated)	none (no result: MITF TRPM1 inh)
CC(=O)N1CCc2c(sc(NC(=O)c3ccc([N+](=O)[O-])o3)c2C#N)C1	MITF TRPM1 inh 95, Peg3 prom inh 109
Cc1ccc(Nc2nc3nonc3[nH]c2=O)cc1Cl	TWEAK Fn14 block 59
Cc1csc(N/N=C/c2c(F)cccc2Cl)n1	none
FC(F)(F)c1nnc2c(Sc3ccccc3)nc3ccc(Cl)cc3n12	MITF TRPM1 inh 82, TWEAK Fn14 block 53, Peg3 prom inh 62
O=C1C(NS(=O)(=O)c2cccs2)=C(N2CCOCC2)C(=O)c2ccccc21	none
O=C(NCCc1ccccc1)c1ccc(Cl)cc1[N+](=O)[O-]	none
Cc1cccc(NS(=O)(=O)c2ccc3[nH]c(=O)cc(C(=O)OC(C)C(=O)Nc4ccc([N+](=O)[O-])cc4)c3c2)c1 (configuration not stated)	TROY NFkB inh 51
CCCCCn1c(N2CCOCC2)nc2c1c(=O)n(CC(N)=O)c(=O)n2C	EBV LMP1 NFkB 64
